Potency data for 38 compounds are collected here from PubChem BioAssay (NCATS).

Each structure is given as a SMILES string. Values joined by “and” are separate entries in the source; they are usually repeats but may differ in a detail not shown here. Identical values can stand only once. Records with an inconclusive call do not appear. A structure can be active in one record and inactive in another. Active and inactive are the calls of the source. Unless noted, calls come from the whole dose curve; as a rule, active = well fitted curve in the direction sought with a large enough effect; inconclusive = small, poorly fitted or top-dose-only effect, or another doubt; inactive = no such curve, though single readings can be large; an effect the other way counts as inactive or inconclusive.

The target in experiment [1] is Calcium and integrin-binding protein 1 (Homo sapiens) (UniProt Q99828). The experiment can be described thus: Primary qHTS for Identification of Calcium Integrin Binding Protein 1 (CIB1) Competitor (AID 1508620).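 Note: GST tagged CIB1 binding a fluorescein labelled alphaIIb integrin peptide tracer; top concentration of the series differs between compounds.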 The method, boiled down:
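Fluorescence polarization competition: GST-tagged CIB1 (1 uM final) preincubated with compound 15 min at room temperature, then FITC-labelled alphaIIb peptide (100 nM final) added. After 15 min at room temperature, polarization read at Ex 480/Em 540.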
Background: In qHTS, concentration-response curves come from the screen itself.

The target in experiment [2] is Cytochrome P450 2D6 (Homo sapiens) (UniProt P10635). The experiment can be described thus: Cytochrome P450 family 2 subfamily D member 6 (CYP2D6) small molecule antagonists: luciferase biochemical (cell-free) qHTS assay (AID 1645840; active = well fitted curve in the direction sought with a large enough effect in the repeat runs; an effect the other way counts as inactive or inconclusive; note: nearly all actives have a fitted effect of over 55% in size; note: potency is the fitted concentration of half-maximal effect). The method, boiled down: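 P450-Glo luminescent screen: recombinant CYP2D6 enzyme–proluciferin substrate mix preincubated with compound 10 min at room temperature, then NADPH regeneration added for 1 h at room temperature. Detection reagent added for 20 min; luciferin light read as relative luminescence units.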

A short description of experiment [3]: Primary qHTS for inhibitors of nuclear receptor binding SET domain protein 2 (NSD2) in an isogenic RCH-ACV NSD2 p.E1099K mutant (9B) (AID 1645876). Note: nearly all actives have a fitted effect of over 70% in size. Note: potency is the fitted concentration of half-maximal effect.
Experiment [4] addresses Cytochrome P450 2C9 (Homo sapiens) (UniProt P11712). The experiment can be described thus: Cytochrome P450 family 2 subfamily C member 9 (CYP2C9) small molecule antagonists: luciferase biochemical (cell-free) qHTS assay (AID 1645842; active = well fitted curve in the direction sought with a large enough effect in the repeat runs; an effect the other way counts as inactive or inconclusive; note: nearly all actives have a fitted effect of over 55% in size; note: potency is the fitted concentration of half-maximal effect). Summed up: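 Luminescence, after 20 min with luciferin detection reagent, reflected CYP2C9 turnover during a 1 h NADPH-driven reaction at 37C. Enzyme-substrate mix contained 0.4% bovine serum albumin and was preincubated with compound 10 min at room temperature.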

Experiment [5] deals with Cytochrome P450 3A4 (Homo sapiens) (UniProt P08684). The experiment can be described thus: Cytochrome P450 family 3 subfamily A member 4 (CYP3A4) small molecule antagonists: luciferase qHTS assay (AID 1645841; active = well fitted curve in the direction sought with a large enough effect in the repeat runs; an effect the other way counts as inactive or inconclusive; note: nearly all actives have a fitted effect of over 45% in size). Summed up:
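P450-Glo CYP3A4 enzyme with proluciferin substrate preincubated 10 min with compound at room temperature, then NADPH regeneration 1 h. Luciferin detection reagent added for 20 min; luminescence recorded. Ketoconazole positive control.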

Chain of Calcium and integrin-binding protein 1 (Homo sapiens) (Q99828 whole entry, looked up): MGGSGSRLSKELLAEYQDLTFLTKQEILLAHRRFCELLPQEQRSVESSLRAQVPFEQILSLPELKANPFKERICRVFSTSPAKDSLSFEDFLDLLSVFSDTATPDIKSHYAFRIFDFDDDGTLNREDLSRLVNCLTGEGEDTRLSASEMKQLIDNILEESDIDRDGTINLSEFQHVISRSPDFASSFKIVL
Chain of Cytochrome P450 2C9 (Homo sapiens) (P11712 whole entry, looked up): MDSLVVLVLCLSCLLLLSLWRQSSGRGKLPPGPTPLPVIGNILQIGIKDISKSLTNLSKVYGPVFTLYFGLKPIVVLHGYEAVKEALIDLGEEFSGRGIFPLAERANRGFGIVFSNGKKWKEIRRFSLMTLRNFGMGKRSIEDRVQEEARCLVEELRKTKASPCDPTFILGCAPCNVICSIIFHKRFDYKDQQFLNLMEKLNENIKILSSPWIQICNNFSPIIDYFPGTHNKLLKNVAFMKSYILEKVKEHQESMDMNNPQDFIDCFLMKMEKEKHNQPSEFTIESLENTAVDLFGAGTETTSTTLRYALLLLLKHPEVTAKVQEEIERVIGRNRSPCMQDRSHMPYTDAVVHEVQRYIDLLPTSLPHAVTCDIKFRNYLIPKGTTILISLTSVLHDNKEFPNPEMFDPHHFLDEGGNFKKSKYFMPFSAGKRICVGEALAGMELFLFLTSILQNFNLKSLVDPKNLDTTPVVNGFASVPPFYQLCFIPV
Chain of Cytochrome P450 2D6 (Homo sapiens) (P10635 whole entry, looked up): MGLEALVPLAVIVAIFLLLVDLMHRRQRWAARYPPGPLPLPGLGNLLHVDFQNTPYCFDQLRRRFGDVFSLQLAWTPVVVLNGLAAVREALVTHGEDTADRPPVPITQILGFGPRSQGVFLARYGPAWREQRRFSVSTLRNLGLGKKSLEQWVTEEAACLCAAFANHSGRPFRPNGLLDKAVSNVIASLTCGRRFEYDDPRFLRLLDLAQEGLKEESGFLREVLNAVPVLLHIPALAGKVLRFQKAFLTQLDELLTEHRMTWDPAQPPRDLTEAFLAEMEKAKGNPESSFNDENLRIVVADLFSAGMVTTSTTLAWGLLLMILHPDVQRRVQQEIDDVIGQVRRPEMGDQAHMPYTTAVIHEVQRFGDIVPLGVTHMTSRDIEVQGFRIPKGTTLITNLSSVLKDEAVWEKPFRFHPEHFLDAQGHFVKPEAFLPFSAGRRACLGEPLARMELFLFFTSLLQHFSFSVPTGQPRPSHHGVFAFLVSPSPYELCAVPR
Chain of Cytochrome P450 3A4 (Homo sapiens) (P08684 whole entry, looked up): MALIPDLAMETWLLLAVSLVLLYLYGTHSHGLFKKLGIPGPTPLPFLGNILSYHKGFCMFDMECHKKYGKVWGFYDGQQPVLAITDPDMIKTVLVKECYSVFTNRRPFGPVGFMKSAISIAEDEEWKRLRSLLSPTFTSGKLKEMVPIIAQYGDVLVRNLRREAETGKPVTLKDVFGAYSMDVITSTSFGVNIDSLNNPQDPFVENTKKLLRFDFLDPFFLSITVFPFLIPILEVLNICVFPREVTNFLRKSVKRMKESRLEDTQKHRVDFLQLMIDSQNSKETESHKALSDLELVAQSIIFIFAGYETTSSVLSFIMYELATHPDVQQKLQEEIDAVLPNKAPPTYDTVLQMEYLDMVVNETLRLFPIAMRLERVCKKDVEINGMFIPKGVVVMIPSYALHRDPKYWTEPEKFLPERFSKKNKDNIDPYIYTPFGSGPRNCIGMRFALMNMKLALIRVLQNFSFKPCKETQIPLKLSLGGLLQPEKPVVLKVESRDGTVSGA

Regarding `Cc1cc(OCc2nc(-c3ccccc3Cl)cs2)ccc1OCC(=O)O`, the Potency entry in experiment [1], in experiment [2] and in experiment [3] was “inactive” in each case.

As to `CCCCOC(=O)NC(=O)C1c2ccccc2Oc2ccccc21`, the Potency entry in experiment [1], in experiment [2] and in experiment [3] was “inactive” in each case.

Consider `O=C(CCCCN1CCOCC1)Nc1ccc(-c2cccnc2)cc1`, for which the Potency entry in experiment [1], in experiment [4] and in experiment [3] was “inactive” each time. In addition, the Potency in experiment [2] was 6.01 µM (active).

`NCc1ccc(Nc2ncc(F)c(Nc3ccccc3)n2)cc1`: in experiment [1], the Potency entry was “inactive”. Moreover, the Potency is 15.1 µM (active) in experiment [2], 6.74 µM (active) in experiment [4] and 3.25 µM (active) in experiment [3].

Take `O=C(O)CC1CCC(c2ccc(-c3ccc4nc(C(=O)NCc5ccc(OC(F)(F)F)cc5)cn4c3)cc2)CC1` (stereo unspecified): the Potency result in experiment [1], in experiment [2] and in experiment [3] was “inactive” throughout.

As for `CC1CCN(C(=O)CC#N)CC1N(C)c1ncnc2[nH]ccc12` (stereo unspecified), the Potency result in experiment [1], in experiment [2] and in experiment [3] was “inactive” in each case. Moreover, the Potency in experiment [4] was 23.9 µM (active).

`COc1ccc(N2CCOCC2)c2sc(NC(=O)N3CCC(C)(O)CC3)nc12`: the Potency entry in experiment [1] and in experiment [3] was “inactive” each time. In addition, the Potency in experiment [2] was 16.9 µM (active).

With `N#Cc1ccc2[nH]cc(CCCCN3CCN(c4ccc5oc(C(N)=O)cc5c4)CC3)c2c1`, the Potency result in experiment [1] is “inactive”. Besides, the Potency in experiment [2] was 4.77 µM (active); in experiment [4], 13.5 µM (active); in experiment [3], 14.5 µM (active).

Regarding `CCOCCn1nc(CC)c2nc(N3CCC(C(=O)O)CC3)nc(Nc3cc(C)ccn3)c21`, the Potency entry in experiment [1], in experiment [2] and in experiment [3] was “inactive” in each case.

For `CN(C)C1CCN(C(=O)c2ccc(NC(=O)Nc3ccc(-c4nc(N5CCOCC5)nc(N5CCOCC5)n4)cc3)cc2)CC1`, the Potency entry in experiment [1], in experiment [2] and in experiment [4] was “inactive” each time. Moreover, the Potency in experiment [3] was 0.0417 µM (active).

With `COc1cc(N)c(Cl)cc1C(=O)NC[C@@H]1CCN2CCC[C@@H]12`, the Potency result in experiment [1] and in experiment [3] was “inactive” each time. For the same compound, the results for the Potency in experiment [2] and in experiment [4] were 10.7 µM (active) and 9.52 µM (active), respectively.

Take `Nc1nc(-n2cc(C(=O)O)c(=O)c3cc(F)c(N4CC(O)C4)c(Cl)c32)c(F)cc1F`: the Potency entry in experiment [1], in experiment [2] and in experiment [3] was “inactive” throughout.

As for `Cn1nnc(-c2ccc(-c3ccc(N4C[C@H](CO)OC4=O)cc3F)cn2)n1`, the Potency result in experiment [1], in experiment [2] and in experiment [3] was “inactive” in each case.

On to `CN(C)c1nc(NC2CCC(NC(=O)c3ccc(F)c(F)c3)CC2)nc2ccccc12` (stereo unspecified), for which the Potency result in experiment [1] is “inactive”. Moreover, the values for the Potency in experiment [2] and in experiment [3] were 5.35 µM (active) and 6.49 µM (active), respectively.

On to `CC(C)(C)Nc1nc2cc(Cl)c(Cl)cc2nc1S(C)(=O)=O`, for which the Potency entry in experiment [1] was “inactive”. The Potency was 6.01 µM (active) in experiment [2], 5.35 µM (active) in experiment [4] and 1.29 µM (active) in experiment [3].

`O=C(O)[C@H](Cc1ccc(Nc2nccc3ccncc23)cc1)NC1=C(Br)C(=O)C12CCCCC2`: the Potency result in experiment [1], in experiment [2] and in experiment [3] was “inactive” throughout.

Turning to `CN(C)CC1CCOC1(c1ccccc1)c1ccccc1` (stereo unspecified), the Potency result in experiment [1] and in experiment [3] was “inactive” throughout. In addition, in experiment [2], the Potency is 2.24 µM (active).

For `Cc1ccccc1NC(=O)Nc1ccc(CC(=O)N(C)[C@@H](CC(C)C)C(=O)NCC[C@H](NC(=O)[C@@H]2CCCN2S(=O)(=O)c2cc(Cl)cc(Cl)c2)C(=O)O)cc1`, the Potency entry in experiment [1], in experiment [2] and in experiment [3] was “inactive” in each case.

Take `O=C(O)Cc1ccc2oc(-c3ccc(NC(=O)/C=C/c4ccc(Br)cc4)c(F)c3)nc2c1`: the Potency entry in experiment [1], in experiment [2] and in experiment [3] was “inactive” each time.

In the case of `CCOC(=O)Nc1cc(-c2ccc(C)c(NS(C)(=O)=O)c2)nn2c(C)nnc12`, the Potency result in experiment [1] and in experiment [2] was “inactive” in each case. Also, the Potency in experiment [3] was 0.728 µM (active).

For `C[C@@H]1COCCN1c1cc(C2(S(C)(=O)=O)CC2)nc(-c2cccc3[nH]ccc23)n1`, the Potency entry in experiment [1] and in experiment [2] was “inactive” throughout. The Potency in experiment [3] was 0.515 µM (active).

With `Cc1cc(C(=O)N2Cc3cnn(C)c3Nc3ccccc32)ccc1CNC(=O)N1CCC[C@H]1C(=S)N1CCCN(C)CC1`, the Potency result in experiment [1], in experiment [2] and in experiment [3] was “inactive” in each case.

`CNC(=O)c1cccc(-c2ccc3c(N4CCOC[C@@H]4C)nc(N4CCOC[C@@H]4C)nc3n2)c1`: the Potency entry in experiment [1] is “inactive”. Moreover, the Potency result in experiment [2] is “inactive and 15.1 µM (active)”; in experiment [4], 12 µM (active) and 10.7 µM (active); in experiment [3], 129 nM (active) and 326 nM (active) and 148 nM (active).

As to `Cc1ccc(Cc2c(C)nc3nc(SCC(=O)NCCN4CCNCC4)nn3c2C)cc1`, the Potency result in experiment [1], in experiment [2] and in experiment [3] was “inactive” in each case.

Regarding `CCNC(=O)Nc1ccc(-c2nc3c(c(N4CCOC[C@@H]4C)n2)CCN(c2ncccn2)C3)cc1`, the Potency result in experiment [1] was “inactive”. The Potency was 10.7 µM (active) in experiment [2] and 0.0728 µM (active) in experiment [3].

In the case of `CC1(C)CCC(C)(C)c2cc(C3(c4ccc(C(=O)O)cc4)OCCO3)ccc21`, the Potency result in experiment [1], in experiment [2] and in experiment [3] was “inactive” throughout.

As to `CCCN1CCC(c2cccc(S(C)(=O)=O)c2)CC1`, the Potency entry in experiment [1], in experiment [4] and in experiment [3] was “inactive” each time. Besides, in experiment [2], the Potency is 8.49 µM (active).

Turning to `CC(=O)SCC(=O)c1ccc(NS(=O)(=O)c2ccc(OCCCN(C)C)cc2)nc1`, the Potency entry in experiment [1] and in experiment [2] was “inactive” in each case. Further, the Potency in experiment [3] was 1.29 µM (active).

In the case of `CCOC(=O)CCN(C(=O)c1ccc2c(c1)nc(CNc1ccc(C(=N)N)cc1)n2C)c1ccccn1`, the Potency result in experiment [1], in experiment [2] and in experiment [3] was “inactive” each time.

Regarding `O=C(O)c1cc(-c2c(-c3ccccc3)nn3ccccc23)n[nH]c1=O`, the Potency result in experiment [1], in experiment [2] and in experiment [3] was “inactive” in each case.

With `COc1ccc([C@H]2CNC(=O)C2)cc1OC1CCCC1`, the Potency entry in experiment [1], in experiment [2], in experiment [4] and in experiment [3] was “inactive” in each case.

On to `CC(C)C(CO)Nc1nc(Nc2ccc(C(=O)O)c(Cl)c2)c2ncn(C(C)C)c2n1` (stereo unspecified), for which the Potency result in experiment [1], in experiment [2] and in experiment [3] was “inactive” each time.

`C=CC(=O)Nc1cccc(Nc2nc(Nc3ccc(N4CCN(C(C)=O)CC4)cc3OC)ncc2C(F)(F)F)c1`: the Potency result in experiment [1] and in experiment [2] was “inactive” throughout. Besides, in experiment [3], the Potency is 3.65 µM (active) and 4.17 µM (active).

As to `CN1CCN(Cc2ccc(-c3cnc4[nH]cc(-c5ccc6[nH]ccc6c5)c4c3)cc2)CC1`, the Potency entry in experiment [1] is “inactive”. The Potency in experiment [2] was 2.13 µM (active); in experiment [4] it was 12 µM (active); in experiment [3], 1.45 µM (active).

Take `Cc1ncc(CCCN(C)C)cc1Nc1ncc2c(n1)-c1ccc(C(F)(F)F)cc1NC(=S)C2`: the Potency entry in experiment [1] was “inactive”. Moreover, the results for the Potency in experiment [2] and in experiment [3] were 13.5 µM (active) and 0.0916 µM (active), respectively.

Take `COc1cc2ncnc(Nc3cccc(O)c3)c2cc1OC`: the Potency result in experiment [1] and in experiment [2] was “inactive” throughout. Besides, in experiment [3], the Potency is 2.9 µM (active).

As for `Nc1nc(Nc2ccc(S(N)(=O)=O)cc2)n(C(=S)Nc2c(F)cccc2F)n1`, the Potency result in experiment [1] and in experiment [3] was “inactive” each time. In addition, the Potency in experiment [2] is 10.7 µM (active).

For the compound `COC(C(=O)N1Cc2[nH]nc(NC(=O)c3ccc(N4CCN(C)CC4)cc3)c2C1)c1ccccc1` (stereo unspecified), the Potency entry in experiment [1], in experiment [5] and in experiment [4] was “inactive” throughout. Besides, the Potency in experiment [3] was 0.0515 µM (active).
